Z-score data for 16 molecules are collected here from PubChem BioAssay.

Active and inactive are the calls of the source.

The nature of assay [1]: compound effects on lung adenocarcinoma cell viability – A549, calcein-AM fluorescence, 48 h, basal, profiling panel (AID 1162). The settings on record: higher = more signal.
Assay [2] in a line: compound effects on differentiated 3T3-L1 adipocyte viability – cell-based, 3T3-L1 adipocytes, calcein-AM fluorescence, 48 h, basal, profiling panel (AID 1163). The note with it: 3T3-L1 adipocytes viability, higher = more signal.
Assay [3] can be described thus: compound effects on hepatocellular carcinoma cell viability – HepG2, calcein-AM fluorescence, 48 h, basal, profiling panel (AID 1164). The settings on record: higher = more signal.
Assay [4] is described as follows: compound effects on multiple myeloma cell viability – MM1S, calcein-AM fluorescence, 48 h, basal, profiling panel (AID 1165).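 Further: viability of MM1S multiple myeloma cells under basal unstimulated conditions.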 The note with it: higher = more signal.
A short description of assay [5]: calcein-AM signal in unstimulated myeloma cells – cell-based, calcein-AM fluorescence, 48 h, PK04 Diversity Set, profiling panel (AID 1166).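 Further: cells grown under basal conditions without added stimulus.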 The note with it: RPMI8226 myeloma viability, higher = more signal.
The nature of assay [6]: JC-1 mitochondrial signal, unstimulated HepG2 cells – cell-based, JC-1 fluorescence, 24 h, 100 nL compound, profiling panel (AID 1167). The note with it: HepG2 mitochondrial potential, higher = more signal.
Assay [7] can be described thus: JC-1 mitochondrial signal, unstimulated adipocytes – cell-based, JC-1 fluorescence, 3T3-L1 adipocytes, 24 h, 100 nL compound, profiling panel (AID 1168). The note with it: JC-1 mitochondrial fluorescence, higher = more signal, called active from +8 up or from −8 down.
Assay [8] is described as follows: JC-1 mitochondrial signal, unstimulated myeloma cells – cell-based, JC-1 fluorescence, RPMI8226, 24 h, 100 nL compound, profiling panel (AID 1169). The note with it: JC-1 mitochondrial potential fluorescence, higher = more signal.
Assay [9] is described as follows: JC-1 mitochondrial signal, unstimulated MM1S myeloma – cell-based, JC-1 fluorescence, 24 h, 100 nL compound, profiling panel (AID 1170). The settings on record: MM1S mitochondrial potential, higher = more signal.
Assay [10] in a line: resazurin metabolic signal in A549 cells – cell-based, resazurin fluorescence, 24 h, PK04 Diversity Set, profiling panel (AID 1171). The settings on record: A549 viability, higher = more signal, called active from +8 up or from −8 down.
Further: test concentration not given here.

For `CC(C)C[C@@H]1NC(=O)[C@H]2C[C@@H](C(=O)NCCCCCCN(C)C)[C@@H](c3cccc(OCCO)c3)N2C1=O`, the z-score in [1] was -1.26; in assay [2], 0.88; in [3], -0.278; in assay [4] it was 0.303; in assay [5], 0.651; in assay [6], -1.09. The z-score in assay [7] was -0.481 (inactive); in assay [8] it was -0.0673; in [9] it was -0.0169; in assay [10], -0.21 (inactive).

For the molecule `Cc1ccc(S[C@]2(C(=O)O)CC(=O)N(Cc3ccccc3)[C@@H]2c2ccc(CO)cc2I)cc1`, the z-score in assay [1] was 0.282; in assay [2], 0.181; in assay [3], 0.0583; in assay [4], -2.82; in assay [5] it was -2.03; in [6], -0.862. Moreover, the z-score in [7] is -0.486 (inactive); in assay [8], -0.551; in assay [9] it was -0.967; in assay [10], 0.682 (inactive).

Turning to `O=C1C[C@]2(c3ccc([N+](=O)[O-])cc3)C(=O)N(CCN3CCOCC3)c3cc(CO)ccc3[C@H]2N1CC12CC3CC(CC(C3)C1)C2`, the z-score in [1] was -0.677; in assay [2] it was 0.15; in assay [3], -0.227; in assay [4], -0.208; in assay [5], -1.96; in [6] it was -0.141. Also, the z-score is 0.0692 (inactive) in [7], -0.043 in [8], 0.0356 in assay [9] and 0.723 (inactive) in assay [10].

Take `C=C(/C(=C/C[C@H](OC(C)=O)c1ccc(OCCO)cc1)c1cnc2ccccc2c1)C(C)C`: the z-score was 0.207 in assay [1]; 1.03 in assay [2]; -0.427 in assay [3]; -0.753 in assay [4]; 0.383 in [5]; 1.56 in [6]. Besides, the z-score is -0.449 (inactive) in [7], -0.416 in assay [8], 0.0674 in assay [9] and 1.76 (inactive) in assay [10].

For `O=C1CCCC2OC12C(O)CCc1ccccc1` (stereo not given), the z-score in assay [1] was -0.202; in [2], -0.0344; in assay [3] it was -0.229; in assay [4], 0.561; in assay [5], -0.908; in [6], 0.287. In addition, the z-score in assay [7] was 0.279 (inactive); in assay [8], -0.278; in assay [9], 0.353; in assay [10], -0.81 (inactive).

For the molecule `COc1ccc(-c2nc3c(c4c2C[C@H](C)OC4)CN(CCC(C)C)CC3)cc1`, the z-score in assay [1] is 0.537; in [2], -0.49; in [3], 0.443; in assay [4], 0.508; in assay [5], -0.234; in [6], 1.7. Also, the z-score in [7] was -0.613 (inactive); in assay [8], 0.0911; in assay [9], -0.685; in [10], -0.0598 (inactive).

With `C#CCCCON=C1C[C@@H](O)[C@@H](O)[C@@H]2[C@@H]3C(=O)N(Cc4ccccc4)C(=O)[C@@H]3CC[C@H]12`, the z-score in assay [1] is 0.416; in assay [2], 0.798; in assay [3], -0.969; in assay [4] it was 0.772; in assay [5], 0.477; in [6] it was 0.843. In addition, the z-score in assay [7] was 0.381 (inactive); in [8], 0.379; in [9], -0.901; in assay [10] it was 0.97 (inactive).

For the molecule `C[C@@H]1CC[C@H]2C(=O)O[C@H](COc3ccc(C(C)(C)C)cc3)CN2[C@H]1c1ccc(Br)cc1`, the z-score was 1.29 in assay [1]; 0.0543 in assay [2]; 0.0624 in [3]; -0.232 in assay [4]; -0.0964 in assay [5]; -1.12 in assay [6]. In addition, the z-score was -0.204 (inactive) in assay [7], -0.132 in assay [8], 0.621 in [9] and 1.19 (inactive) in assay [10].

As for `C=CC[C@@H]1C=C[C@H](ON=C[C@@H](OC)[C@H](C)C=CCC(=O)OC)[C@@H](CO)O1`, the z-score in assay [1] is 0.812; in [2] it was -0.933; in [3] it was 0.623; in assay [4], 0.486; in assay [5] it was -0.939; in assay [6], -0.0676. Also, the z-score in assay [7] is -0.862 (inactive); in assay [8], 0.461; in [9] it was -0.448; in assay [10] it was -0.498 (inactive).

`CC(C)=C1C(=O)C(c2ccccc2)=C2CN3C(=O)N(CCc4ccccc4)C(=O)[C@]3(Cc3ccc(F)cc3)[C@H]21`: the z-score in assay [1] was -0.751; in assay [2], -0.0154; in [3] it was -0.435; in assay [4], -0.871; in assay [5], -0.975; in [6], 1.07. The z-score in [7] is -1.68 (inactive); in assay [8], -0.0557; in [9] it was -0.339; in [10], 0.0406 (inactive).

As to `COC(=O)c1c(CC[C@@H](CO)NC(=O)N[C@H](Cc2ccccc2)Cn2cc(-c3ccccc3N)nn2)oc(C(C)=O)c1C(=O)OC`, the z-score in assay [1] is 0.238; in [2] it was 0.475; in assay [3], 0.169; in assay [4], -0.0234; in [5], 0.229; in assay [6], -0.864. Moreover, the z-score in [7] was -0.474 (inactive); in assay [8] it was -0.415; in assay [9] it was 0.65; in assay [10], -0.0935 (inactive).

`C[C@@H]1C=CCC(=O)OC[C@H](C)C(=O)OC[C@H]2O[C@H]1C=C[C@H]2O`: the z-score is 0.145 in assay [1]; -0.261 in [2]; -0.139 in [3]; -1.42 in assay [4]; -0.595 in [5]; 0.482 in assay [6]. Also, the z-score in assay [7] is 0.36 (inactive); in assay [8], -0.103; in assay [9], -0.314; in [10], 0.172 (inactive).

In the case of `COC(=O)CC=C[C@H](C)[C@@H](OCc1ccccc1Br)C(C)C`, the z-score in [1] was 0.921; in assay [2], 0.0901; in [3], 1.34; in assay [4], 0.426; in assay [5], 0.736; in assay [6], 0.744. The z-score is 0.319 (inactive) in assay [7], 0.00667 in [8], -0.822 in assay [9] and -0.307 (inactive) in assay [10].

`COc1ccc([Si](C)(C)[C@@H]2[C@@H](CCO)O[C@]3(C(=O)N(Cc4ccc(NC(C)=O)cc4)c4ccccc43)[C@H]2C)cc1`: the z-score in [1] is -1.98; in assay [2], 1.37; in [3], -2.77; in [4], -2.47; in assay [5], -3.9; in assay [6] it was -1.29. Also, the z-score in assay [7] was -0.0969 (inactive); in assay [8] it was -1.18; in assay [9], -1.93; in [10] it was -3.2 (inactive).

For the molecule `CC(C)NC(=O)[C@@H]1c2ccccc2C(=O)N(CC23CC4CC(CC(C4)C2)C3)[C@H]1c1ccc(CO)cc1`, the z-score in assay [1] was 1.39; in [2], 0.885; in assay [3], 1.29; in assay [4] it was -0.0705; in [5], 0.301; in assay [6] it was 1.83. Moreover, the z-score is -0.459 (inactive) in assay [7], 0.433 in assay [8], -0.624 in assay [9] and 1.18 (inactive) in assay [10].

Consider `CCCNC(=O)[C@@H]1c2ccccc2C(=O)N(c2ccc(C)cn2)[C@H]1c1ccc(CO)cc1`, for which the z-score in assay [1] was -0.293; in assay [2] it was -0.857; in [3], -0.108; in assay [4], -0.336; in assay [5] it was -0.0505; in assay [6], -0.833. Also, the z-score was 0.123 (inactive) in [7], 0.657 in assay [8], -0.351 in assay [9] and 0.418 (inactive) in [10].
